SMILES strings stand for the structures. This is part of a sample that, as a whole, favours compounds with a hit. Of some 83,000 tested, about 20% had one in any assay.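 Percent growth is the endpoint: 0 to 100 indicates growth inhibition (40 means 60% inhibition), 0 means no net growth, and negative values indicate cell death.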 Unmarked numbers belong to inactive results. Calls of active or inactive are those of the source. The calls were made as follows: active = growth percent below 10; inactive = the rest.

This note sets out measurements from PubChem BioAssay (NCI).

Some test systems named below: DU-145 prostate; K-562 leukemia; MALME-3M melanoma; MDA-MB-231 breast; RXF 393 renal; SF-268 CNS; SF-295 CNS; SF-539 CNS; UACC-257 melanoma; M14 melanoma; HCT-15 colon; HT29 colon; SNB-75 CNS; SNB-19 CNS; U251 CNS; PC-3 prostate; SK-MEL-5 melanoma; UACC-62 melanoma; LOX IMVI melanoma; SK-MEL-28 melanoma.
Assay in all cases: NCI-60 one-dose screen, 48 h (100 = growth as untreated, 0 = no growth, -100 = all killed)
Holding throughout (settings): 10 µM unless noted

Take `CC(C)(C)CC(C)(C)NCc1cc(C(C)(C)C)cc(CNC(C)(C)CC(C)(C)C)c1O`: the growth in the experiment on DU-145 prostate is 66.6%; in the experiment on K-562 leukemia, 3.08% (active); in the experiment on MALME-3M melanoma it was 51%; in the experiment on MDA-MB-231 breast it was 23.3%; with RXF 393 renal it was 76.2%; in the experiment with SF-268 CNS, 85.2%. The growth in the experiment on SF-295 CNS was 57.7%; in the experiment on SF-539 CNS, 83.8%; in the experiment on UACC-257 melanoma it was 75.3%; in the experiment on M14 melanoma, 70.1%; with HCT-15 colon, 56.8%; in the experiment with HT29 colon, 11.1%. Further, the growth with SNB-75 CNS was 60.8%; in the experiment on SNB-19 CNS it was 77.2%; with U251 CNS, 49.7%; with PC-3 prostate, 47.9%; in the experiment on SK-MEL-5 melanoma it was 36.8%; with UACC-62 melanoma it was 82.9%. Further, the growth in the experiment with LOX IMVI melanoma was 45.6%; with SK-MEL-28 melanoma, 80.5%.
For the compound `Nc1nc2c(c3ncccc13)C(c1ccccc1)Cc1ncccc1-2` (stereo not drawn), the growth in the experiment on DU-145 prostate was 103%; in the experiment on K-562 leukemia, 27.1%; with MALME-3M melanoma, 76.1%; in the experiment with MDA-MB-231 breast, 65.9%; with RXF 393 renal it was 99.3%; in the experiment on SF-268 CNS, 86.4%. The growth is 67.4% with SF-295 CNS; 78.1% in the experiment with SF-539 CNS; 93.1% in the experiment with UACC-257 melanoma; 44.8% in the experiment on M14 melanoma; 46.1% in the experiment on HCT-15 colon; 56.9% in the experiment on HT29 colon. Moreover, the growth in the experiment with SNB-75 CNS was 71.2%; in the experiment with SNB-19 CNS, 91.8%; with U251 CNS, 72.2%; in the experiment on PC-3 prostate, 73.9%; in the experiment with SK-MEL-5 melanoma, 53.1%; with UACC-62 melanoma, 59.4%. In addition, the growth in the experiment with LOX IMVI melanoma is 70.9%; in the experiment on SK-MEL-28 melanoma it was 83.5%.
On to `Cc1n(Cc2ccc3ccccc3n2)cc[n+]1Cc1ccc2ccccc2n1`, for which the growth with DU-145 prostate is 94.6%; with K-562 leukemia it was 36.2%; in the experiment with MALME-3M melanoma it was 55.9%; with MDA-MB-231 breast, 97.3%; with RXF 393 renal, 86.8%; with SF-268 CNS it was 73.5%. In addition, the growth in the experiment with SF-295 CNS is 87.7%; with SF-539 CNS, 67.9%; in the experiment with UACC-257 melanoma, 42.6%; in the experiment with M14 melanoma it was 86.9%; with HCT-15 colon, 100%; with HT29 colon it was 62%. Also, the growth in the experiment on SNB-75 CNS was 65.8%; in the experiment with SNB-19 CNS, 54%; in the experiment on U251 CNS, 58.8%; in the experiment with PC-3 prostate, 55.8%; with SK-MEL-5 melanoma, 59%; with UACC-62 melanoma, 73%. The growth is 81.9% with LOX IMVI melanoma and 72% in the experiment on SK-MEL-28 melanoma.
Regarding `Clc1ccc2c(c1)-n1cccc1C(c1ccc3ccccc3c1)=NC2`, the growth with DU-145 prostate is 115%; in the experiment with K-562 leukemia it was 49.4%; in the experiment on MALME-3M melanoma it was 97.8%; in the experiment with MDA-MB-231 breast, 120%; in the experiment with RXF 393 renal it was 96.1%; in the experiment on SF-268 CNS it was 109%. In addition, the growth in the experiment with SF-295 CNS is 80.6%; in the experiment on SF-539 CNS it was 103%; in the experiment with UACC-257 melanoma it was 100%; in the experiment with M14 melanoma it was 87.8%; in the experiment on HCT-15 colon, 77.2%; in the experiment with HT29 colon, 74.1%. Moreover, the growth is 83.2% in the experiment with SNB-75 CNS; 79.1% in the experiment on SNB-19 CNS; 95.6% with U251 CNS; 79.8% in the experiment on PC-3 prostate; 95.8% in the experiment on SK-MEL-5 melanoma; 78.3% in the experiment on UACC-62 melanoma. In addition, the growth in the experiment with LOX IMVI melanoma was 112%; in the experiment on SK-MEL-28 melanoma, 100%.
As for `Cc1ccc(S(=O)(=O)NC(CCC(=O)Nc2ccc(Cl)cc2)C(=O)Nc2ccc(Cl)cc2)cc1` (stereo not drawn), the growth in the experiment with DU-145 prostate is 45.8%; in the experiment on K-562 leukemia, 2.8% (active); with MALME-3M melanoma, 14.2%; with MDA-MB-231 breast, -5.94% (active); with RXF 393 renal, 22.9%; in the experiment with SF-268 CNS it was 38.8%. Further, the growth in the experiment on SF-295 CNS was 10.5%; in the experiment with SF-539 CNS it was -20.5% (active); with UACC-257 melanoma, 45.6%; with M14 melanoma, 32.2%; in the experiment with HCT-15 colon it was 18.9%; with HT29 colon, 14.2%. Moreover, the growth was -17.2% (active) in the experiment on SNB-75 CNS; 14.1% in the experiment with SNB-19 CNS; 12.5% in the experiment on U251 CNS; 17.8% with PC-3 prostate; 21.2% in the experiment with SK-MEL-5 melanoma; 2.47% (active) with UACC-62 melanoma. Moreover, the growth in the experiment on LOX IMVI melanoma was 6.06% (active); in the experiment with SK-MEL-28 melanoma, 64.3%.
Consider `CCN1CCN(Cc2ccc(NC(=O)c3nc4ccc5[nH]ncc5c4c4c3CCCC4)cc2C(F)(F)F)CC1`, for which the growth was -57.8% (active) in the experiment with DU-145 prostate; -44.5% (active) with K-562 leukemia; -79.3% (active) with MALME-3M melanoma; -72.1% (active) with MDA-MB-231 breast; -87.4% (active) in the experiment with RXF 393 renal; 27.4% in the experiment on SF-268 CNS. Also, the growth was -54.2% (active) in the experiment with SF-295 CNS; -93.7% (active) in the experiment with SF-539 CNS; -63.9% (active) in the experiment on UACC-257 melanoma; -75.4% (active) with M14 melanoma; -47.8% (active) with HCT-15 colon; -74.3% (active) with HT29 colon. Also, the growth with SNB-75 CNS is 80.8%; with SNB-19 CNS, 13.9%; in the experiment on U251 CNS, -85.7% (active); with PC-3 prostate, 19.8%; in the experiment on UACC-62 melanoma it was -68.7% (active); in the experiment on LOX IMVI melanoma, -94.6% (active).
As for `COCCOCCOCc1n(Cc2ccc3ccccc3n2)c2ccccc2[n+]1Cc1ccc2ccccc2c1`, the growth with DU-145 prostate is 24.6%; with K-562 leukemia, 2.47% (active); in the experiment with MALME-3M melanoma it was -7.52% (active); with MDA-MB-231 breast, 8.58% (active); with RXF 393 renal, -19.9% (active); with SF-268 CNS, 20%. Besides, the growth is -12.3% (active) in the experiment with SF-295 CNS; 15.8% in the experiment on SF-539 CNS; -8.67% (active) with UACC-257 melanoma; -0.723% (active) in the experiment with M14 melanoma; 78.3% in the experiment with HCT-15 colon; -4.5% (active) in the experiment with HT29 colon. For the same compound, the growth with SNB-75 CNS was -5.72% (active); with SNB-19 CNS, 11.6%; with U251 CNS, 12.4%; in the experiment on PC-3 prostate, 5.71% (active); in the experiment with SK-MEL-5 melanoma it was -94.1% (active); in the experiment with UACC-62 melanoma, -38.5% (active). Besides, the growth in the experiment on LOX IMVI melanoma is -76% (active); in the experiment with SK-MEL-28 melanoma, 8.66% (active).
